In all, about 1,500 compounds went through this assay and about 890 (59%) were called active.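 How the source made its calls: active means inhibition of the choline-evoked signal at any tested dose together with a fitted dose-response curve; inactive means no inhibition at any dose or no curve.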 So high a share suggests a set chosen from earlier hits. These entries were drawn from the full list. Results with a measured potency or affinity are listed apart.
Each molecule was assayed against High affinity choline transporter 1 (Homo sapiens) (UniProt Q9GZV3) (assay: human choline transporter blockers, potency – cell-based, 5-point CRC, membrane potential dye, dose response (AID 504840;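 further: 0% = buffer-only response and 100% = EC90 choline response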)). Details: HEK293-CHT, choline-induced depolarization, CHT with LV-to-AA double alanine mutation; series mostly up to 37 µM; inhibition: at the top concentration.
Chain of High affinity choline transporter 1 (Homo sapiens) (Q9GZV3 whole entry, looked up): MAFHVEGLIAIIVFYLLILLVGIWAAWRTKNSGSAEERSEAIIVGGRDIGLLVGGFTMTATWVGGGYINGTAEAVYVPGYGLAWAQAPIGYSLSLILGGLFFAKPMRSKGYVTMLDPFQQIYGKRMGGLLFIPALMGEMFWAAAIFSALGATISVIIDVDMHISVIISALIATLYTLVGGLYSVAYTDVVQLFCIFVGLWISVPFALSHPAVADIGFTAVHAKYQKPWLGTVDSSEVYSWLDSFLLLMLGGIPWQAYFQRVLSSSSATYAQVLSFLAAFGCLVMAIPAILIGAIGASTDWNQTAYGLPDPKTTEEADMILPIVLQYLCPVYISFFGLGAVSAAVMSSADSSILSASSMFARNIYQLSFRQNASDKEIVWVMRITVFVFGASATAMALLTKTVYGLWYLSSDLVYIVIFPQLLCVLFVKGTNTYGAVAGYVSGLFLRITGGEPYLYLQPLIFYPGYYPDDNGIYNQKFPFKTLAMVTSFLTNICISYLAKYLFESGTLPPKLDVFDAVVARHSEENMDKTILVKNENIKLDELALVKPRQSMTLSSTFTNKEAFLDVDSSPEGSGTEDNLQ

Row | SMILES | inhibition
1 | COc1ccc(/C(O)=C2/C(=O)C(=O)N(c3ccccn3)C2c2cccc(Cl)c2)cc1 (stereo not given) | 37.6% (inactive)
2 | O=C(NC1CC1)C1=C[C@H](c2csc3ccccc23)C[C@H](OCc2ccc(CO)cc2)O1 | -0.201% (inactive)
3 | O=C(Nc1ccccc1C(=O)NCCCn1ccnc1)c1ccc(Cl)cc1Cl | 53.8% (inactive)
4 | O=C(Nc1ccc(OCc2ccccc2)cc1)Nc1ccccc1C(=O)NCCCN1CCOCC1 | 37.1% (inactive)
5 | CSc1ccccc1C(=O)NCCS(=O)(=O)N1CCN(c2ccc(F)cc2)CC1 | 53.1% (inactive)
6 | C=CCn1c(SC2CCOC2=O)nc2scc(C3CC3)c2c1=O (stereo not given) | 51% (inactive)
7 | CN(C)CCOC(=O)Cc1ccc(Cl)cc1 | 22.7% (inactive)
8 | COc1ccc(OCC(=O)NC(=S)Nc2ccccc2F)cc1 | 12.5% (inactive)
9 | CN(Cc1ccccc1)C(=O)COC(=O)COc1ccc(C#N)cc1 | 44.2% (inactive)
10 | Cc1sc2nc(SCCN(C)C)n(-c3ccccc3)c(=O)c2c1-c1ccc(F)cc1 | 57.2% (inactive)
11 | CCCCOc1cccc(C(=O)NNC(=S)NC2CCCCC2)c1 | 49% (inactive)
12 | Oc1ccc(Oc2ncc(Cl)cc2Cl)cc1 | 41.6% (inactive)
13 | CSCCC(NC(=O)c1ccccc1)C(=O)Nc1ccc(C)cc1 (stereo not given) | -7.83% (inactive)
14 | O=C(C[n+]1cccc2ccccc21)c1ccc(Cl)cc1 | 31.1% (inactive)
15 | CC(C)Cc1csc(NC(=O)c2ccc(Br)cc2)c1C(=O)O | 35.9% (inactive)
16 | CC(C)c1c(C(=O)N/N=C/c2cccc(OCc3ccc(F)cc3)c2)nnn1-c1nonc1N | 4.16% (inactive)
17 | CCCOP(=O)(c1ccc(N(C)C)cc1)C(O)c1ccc(Br)cc1 (stereo not given) | -9.68% (inactive)
18 | O=C(NNS(=O)(=O)c1ccc([N+](=O)[O-])cc1)c1ccc2ccccc2c1O | 36.4% (inactive)
19 | CCN1CCN(CC(=O)Nc2ccc(S(=O)(=O)N3C(C)CCCC3C)cc2)CC1 (stereo not given) | 76.4% (inactive)
20 | O=C(CCN1C(=O)/C(=C\c2cccc(Br)c2)SC1=S)NCCCN1CCOCC1 | 41.5% (inactive)
21 | S=c1nc(-c2ccco2)[nH][nH]1 | 44.5% (inactive)
22 | O=C(NC(=S)NNC(=O)[C@H]1C[C@@H]1c1ccccc1)c1cccc(F)c1 | 57.1% (inactive)
23 | Cc1csc2c(N3CCN(C(=S)Nc4ccc(C(F)(F)F)cc4)CC3)ncnc12 | 36.7% (inactive)
24 | CCCN1CCN(C(=S)Nc2ccc3nc(N4CCN(CC)CC4)cc(C)c3c2)CC1 | 71.7% (inactive)
25 | CCN1CCN(c2cc(C)c3cc(NC(=S)N4CCC5(CC4)OCCO5)ccc3n2)CC1 | 61% (inactive)
26 | O=c1c2c(C(F)(F)F)cc(C(F)(F)F)nc2[nH]n1-c1ccccc1 | 54.5% (inactive)
27 | CCCCCc1cc(=O)oc2c(C(CCN(CC)CC)c3cc(OC)c(OC)c(OC)c3)c(OC)cc(OC)c12 (stereo not given) | 36.1% (inactive)
28 | CCN(CC)CCCN(C(=O)c1ccc(OC)cc1)c1nc(-c2ccc(OC)cc2)cs1 | 41.3% (inactive)
29 | COc1cccc(C(=O)NN/C(C)=C/C(=O)C(F)(F)C(F)(F)C(F)(F)F)c1 | 43.2% (inactive)
30 | CSC(SC)=C(C#N)C(=O)c1ccccc1 | 94.9% (inactive)

— PubChem BioAssay AID504840 (Johns Hopkins Ion Channel Center, 2011)
